Among the targets are hnRNP-A3 (Homo sapiens, UniProt P51991); hnRNP-A1 (Homo sapiens, UniProt P09651); eIF3-delta (Homo sapiens, UniProt O75821); G3BP-1 (Homo sapiens, UniProt Q13283); CELF5(3) (Homo sapiens, UniProt Q8N6W0); CPEB1 (Homo sapiens, UniProt Q9BZB8).
Holding throughout (experiment): protein domain microarray probed with biotinylated miRNA; Domain array: 20 mM Tris-HCl pH 7.4, 200 mM KCl, 0.2 mM EDTA, 0.05% NP40, 2 ug/ul heparin, overnight 4 C. ORF array: PBS pH 7.0 with RNase inhibitor, 100 ng RNA; high values mean tight binding
Settings in all cases: ssRNA

Another assay has as its target T1, DAZ4 (Homo sapiens, UniProt Q86SG3).
T1 sequence: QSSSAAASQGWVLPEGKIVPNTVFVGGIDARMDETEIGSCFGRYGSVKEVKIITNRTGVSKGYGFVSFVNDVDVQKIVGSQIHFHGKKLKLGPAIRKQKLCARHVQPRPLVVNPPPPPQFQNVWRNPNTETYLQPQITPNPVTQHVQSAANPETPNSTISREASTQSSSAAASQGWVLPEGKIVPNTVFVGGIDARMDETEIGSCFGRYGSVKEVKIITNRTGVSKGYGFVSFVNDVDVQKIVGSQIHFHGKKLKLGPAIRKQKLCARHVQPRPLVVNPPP

For a further assay, the target named is T2, hnRNP-M(1-2) (Homo sapiens, UniProt P52272).
T2 sequence: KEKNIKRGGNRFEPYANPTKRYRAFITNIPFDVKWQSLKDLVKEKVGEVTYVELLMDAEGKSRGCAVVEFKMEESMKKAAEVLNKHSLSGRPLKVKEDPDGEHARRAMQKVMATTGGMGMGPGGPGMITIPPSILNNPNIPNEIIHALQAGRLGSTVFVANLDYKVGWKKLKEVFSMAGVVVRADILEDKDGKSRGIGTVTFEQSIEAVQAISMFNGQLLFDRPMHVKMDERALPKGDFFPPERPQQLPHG

The next assay addresses T3, LARP7(2) (Homo sapiens, UniProt Q4G0J3).
T3 sequence: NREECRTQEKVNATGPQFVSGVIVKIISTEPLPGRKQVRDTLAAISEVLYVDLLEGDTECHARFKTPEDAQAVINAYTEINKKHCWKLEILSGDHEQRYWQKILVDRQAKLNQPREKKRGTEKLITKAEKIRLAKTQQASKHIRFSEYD

The target of a further assay is T4, hnRNP-R (Homo sapiens, UniProt O43390).
T4 sequence: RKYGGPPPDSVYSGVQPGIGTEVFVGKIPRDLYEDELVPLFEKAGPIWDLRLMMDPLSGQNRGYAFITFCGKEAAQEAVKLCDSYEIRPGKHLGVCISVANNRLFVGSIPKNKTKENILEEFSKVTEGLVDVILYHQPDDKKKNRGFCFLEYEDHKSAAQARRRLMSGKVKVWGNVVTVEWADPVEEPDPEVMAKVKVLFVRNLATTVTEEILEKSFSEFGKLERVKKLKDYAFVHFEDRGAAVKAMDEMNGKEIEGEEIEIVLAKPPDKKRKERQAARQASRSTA

The target of the next assay is T5, DAZ1 (Homo sapiens, UniProt Q9NQZ3).
T5 sequence: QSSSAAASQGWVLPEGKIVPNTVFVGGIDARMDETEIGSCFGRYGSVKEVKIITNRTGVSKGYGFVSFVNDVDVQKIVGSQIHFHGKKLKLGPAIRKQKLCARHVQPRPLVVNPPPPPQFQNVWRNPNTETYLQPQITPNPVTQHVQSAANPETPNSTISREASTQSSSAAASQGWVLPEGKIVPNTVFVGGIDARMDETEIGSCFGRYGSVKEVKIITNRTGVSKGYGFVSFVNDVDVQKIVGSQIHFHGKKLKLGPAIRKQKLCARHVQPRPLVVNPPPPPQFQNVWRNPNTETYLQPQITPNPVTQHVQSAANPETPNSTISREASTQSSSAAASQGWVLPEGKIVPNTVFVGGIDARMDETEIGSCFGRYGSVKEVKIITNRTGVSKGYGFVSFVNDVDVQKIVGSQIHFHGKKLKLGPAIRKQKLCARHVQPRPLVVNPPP

In a further assay the target is T6, DAZL (Homo sapiens, UniProt Q92904).
T6 sequence: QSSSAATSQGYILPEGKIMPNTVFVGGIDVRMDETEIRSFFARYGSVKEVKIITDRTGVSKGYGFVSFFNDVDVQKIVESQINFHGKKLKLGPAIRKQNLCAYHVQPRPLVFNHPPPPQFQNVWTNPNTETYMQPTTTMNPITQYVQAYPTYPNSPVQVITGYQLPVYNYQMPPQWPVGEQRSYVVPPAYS

The next assay deals with T7, NOL8 (Homo sapiens, UniProt Q76FK4).
T7 sequence: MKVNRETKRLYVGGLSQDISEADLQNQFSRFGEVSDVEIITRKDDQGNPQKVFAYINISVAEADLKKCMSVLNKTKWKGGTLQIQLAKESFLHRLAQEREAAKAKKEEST

In a further assay the target is T8, hnRNP-A0 (Homo sapiens, UniProt Q13151).
T8 sequence: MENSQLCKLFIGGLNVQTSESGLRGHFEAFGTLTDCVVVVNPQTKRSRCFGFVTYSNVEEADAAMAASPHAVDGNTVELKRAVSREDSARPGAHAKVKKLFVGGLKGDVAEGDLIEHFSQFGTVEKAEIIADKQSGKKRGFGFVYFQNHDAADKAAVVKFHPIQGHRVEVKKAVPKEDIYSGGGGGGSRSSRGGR

For the next assay, the target named is T9, NeuN (Homo sapiens, UniProt A6NFN3).
T9 sequence: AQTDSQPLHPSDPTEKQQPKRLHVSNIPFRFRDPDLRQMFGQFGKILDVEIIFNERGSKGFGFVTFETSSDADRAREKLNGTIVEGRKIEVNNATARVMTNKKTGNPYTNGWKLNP

The target in another assay is T10, hnRNP-2H9 (Homo sapiens, UniProt P31942).
T10 sequence: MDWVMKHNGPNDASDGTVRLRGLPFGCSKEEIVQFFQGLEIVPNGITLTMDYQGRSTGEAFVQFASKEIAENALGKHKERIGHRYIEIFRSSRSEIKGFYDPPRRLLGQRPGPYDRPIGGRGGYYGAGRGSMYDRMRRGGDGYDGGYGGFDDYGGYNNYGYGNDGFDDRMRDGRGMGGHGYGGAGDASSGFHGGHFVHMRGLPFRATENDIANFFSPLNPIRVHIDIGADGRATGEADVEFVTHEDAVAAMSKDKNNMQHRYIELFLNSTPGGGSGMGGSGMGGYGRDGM

A further assay has as its target T11, CPEB4 (Homo sapiens, UniProt Q17RY0).
T11 sequence: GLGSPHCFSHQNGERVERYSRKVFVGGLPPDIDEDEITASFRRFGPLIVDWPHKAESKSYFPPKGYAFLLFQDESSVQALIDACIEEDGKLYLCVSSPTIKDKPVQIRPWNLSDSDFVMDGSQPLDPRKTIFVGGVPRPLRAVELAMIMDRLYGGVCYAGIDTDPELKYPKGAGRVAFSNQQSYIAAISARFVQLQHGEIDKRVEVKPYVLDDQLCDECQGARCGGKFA

Another assay addresses T12, MYEF2(3) (Homo sapiens, UniProt Q9P2K5).
T12 sequence: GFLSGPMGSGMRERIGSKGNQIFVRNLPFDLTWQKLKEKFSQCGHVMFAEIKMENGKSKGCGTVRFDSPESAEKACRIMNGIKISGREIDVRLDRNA

Another assay concerns the target T13, CstF-64T (Homo sapiens, UniProt Q9H0L4).
T13 sequence: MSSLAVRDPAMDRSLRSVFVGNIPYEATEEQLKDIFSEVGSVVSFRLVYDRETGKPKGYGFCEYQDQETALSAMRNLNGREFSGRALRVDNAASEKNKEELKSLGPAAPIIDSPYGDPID

A further assay addresses T14, LKAP (Homo sapiens, UniProt Q9Y4F3).
T14 sequence: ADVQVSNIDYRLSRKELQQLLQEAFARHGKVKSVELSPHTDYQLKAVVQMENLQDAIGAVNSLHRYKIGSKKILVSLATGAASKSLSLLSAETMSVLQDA

Sequence of eIF3-delta (O75821 220-320, stated change not applied): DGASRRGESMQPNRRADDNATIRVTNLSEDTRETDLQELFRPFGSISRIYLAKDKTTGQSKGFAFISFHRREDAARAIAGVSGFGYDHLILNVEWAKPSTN
Sequence of hnRNP-A3 (P51991 15-225): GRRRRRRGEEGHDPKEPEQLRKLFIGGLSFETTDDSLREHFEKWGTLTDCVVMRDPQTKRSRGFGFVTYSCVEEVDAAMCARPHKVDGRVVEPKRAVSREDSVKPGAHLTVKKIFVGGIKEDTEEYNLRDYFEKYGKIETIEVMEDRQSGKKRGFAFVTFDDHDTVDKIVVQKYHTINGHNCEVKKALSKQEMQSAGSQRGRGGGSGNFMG
Sequence of hnRNP-A1 (P09651 1-205): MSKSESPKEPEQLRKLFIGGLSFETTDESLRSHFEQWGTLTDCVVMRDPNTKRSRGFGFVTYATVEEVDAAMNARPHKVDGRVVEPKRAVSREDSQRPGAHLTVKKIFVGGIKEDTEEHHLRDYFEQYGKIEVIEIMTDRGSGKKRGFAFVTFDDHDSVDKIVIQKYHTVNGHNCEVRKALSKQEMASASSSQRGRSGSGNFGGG
Sequence of CELF5(3) (Q8N6W0 376-485): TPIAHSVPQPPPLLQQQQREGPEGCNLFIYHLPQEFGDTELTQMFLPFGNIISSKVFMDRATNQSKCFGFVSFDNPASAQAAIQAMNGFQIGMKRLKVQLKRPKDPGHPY
Sequence of CPEB1 (Q9BZB8 290-531): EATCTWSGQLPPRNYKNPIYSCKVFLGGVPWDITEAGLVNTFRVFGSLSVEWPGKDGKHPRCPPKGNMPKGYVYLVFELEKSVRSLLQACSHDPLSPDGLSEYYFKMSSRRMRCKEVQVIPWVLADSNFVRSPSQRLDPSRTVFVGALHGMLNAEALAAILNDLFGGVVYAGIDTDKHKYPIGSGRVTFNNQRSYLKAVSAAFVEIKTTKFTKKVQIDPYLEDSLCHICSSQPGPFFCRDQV
Sequence of G3BP-1 (Q13283 320-435): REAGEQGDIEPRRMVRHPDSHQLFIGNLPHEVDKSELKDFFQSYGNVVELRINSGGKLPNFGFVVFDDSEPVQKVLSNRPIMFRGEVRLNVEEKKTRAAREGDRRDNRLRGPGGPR

For UGAGGUAGUAGGUUGUAUAGUU, the binding signal with DAZ4 worked out at 215 ± 41.8 fluorescence intensity; with hnRNP-M(1-2) it was 581.3 ± 5.61 fluorescence intensity; in the assay with hnRNP-A3, 952 ± 63 fluorescence intensity; in the assay with LARP7(2), 179 ± 11.7 fluorescence intensity; with hnRNP-A1 it was 22 ± 6.92 fluorescence intensity; with eIF3-delta, 80.4 ± 7.03 fluorescence intensity. The binding signal worked out at 109 ± 5.8 fluorescence intensity with hnRNP-R; 193 ± 22.1 fluorescence intensity in the assay with DAZ1; 286 ± 21.3 fluorescence intensity with G3BP-1; 94.2 ± 11 fluorescence intensity with DAZL; 20.3 ± 2.97 fluorescence intensity with NOL8; 1310 ± 111 fluorescence intensity with hnRNP-A0. Also, the binding signal with NeuN stood at 866 ± 44.2 fluorescence intensity; in the assay with hnRNP-2H9 it was 151 ± 11.1 fluorescence intensity; in the assay with CPEB4, 82.4 ± 7.2 fluorescence intensity; in the assay with CELF5(3), 450 ± 137 fluorescence intensity; with CPEB1, 110 ± 9.17 fluorescence intensity; in the assay with MYEF2(3) it was 190.1 ± 1.74 fluorescence intensity. The binding signal in the assay with CstF-64T turned out to be 387 ± 8.85 fluorescence intensity.

As to UGAGGUAGUAGGUUGUAUGGUU, the binding signal in the assay with DAZ4 was determined as 778 ± 25.6 fluorescence intensity; with hnRNP-M(1-2) it was 1452 ± 3.71 fluorescence intensity; with hnRNP-A3 it was 1730 ± 33.6 fluorescence intensity; with LARP7(2) it was 511 ± 8.38 fluorescence intensity; with hnRNP-A1 it was 74.6 ± 1.05 fluorescence intensity; with eIF3-delta it was 262 ± 21.2 fluorescence intensity. Moreover, the binding signal came out at 666 ± 24.3 fluorescence intensity in the assay with hnRNP-R; 65.2 ± 2.55 fluorescence intensity in the assay with LKAP; 673 ± 9.53 fluorescence intensity in the assay with DAZ1; 1240 ± 13.5 fluorescence intensity in the assay with G3BP-1; 303 ± 13.1 fluorescence intensity with DAZL; 49 ± 3.09 fluorescence intensity with NOL8. Besides, the binding signal with hnRNP-A0 came out at 2280 ± 31.4 fluorescence intensity; with NeuN, 2130 ± 66 fluorescence intensity; with hnRNP-2H9, 368 ± 23.9 fluorescence intensity; with CPEB4, 148 ± 21.1 fluorescence intensity; in the assay with CELF5(3) it was 1000 ± 43 fluorescence intensity; in the assay with CPEB1, 312 ± 54.2 fluorescence intensity. In addition, the binding signal came to 560 ± 17.7 fluorescence intensity in the assay with MYEF2(3) and 853 ± 47 fluorescence intensity with CstF-64T.

As to AGAGGUAGUAGGUUGCAUAGUU, the binding signal amounted to 934 ± 29.1 fluorescence intensity with DAZ4; 1710 ± 32.8 fluorescence intensity with hnRNP-M(1-2); 2440 ± 28.8 fluorescence intensity in the assay with hnRNP-A3; 400 ± 39.4 fluorescence intensity in the assay with LARP7(2); 62.9 ± 11.7 fluorescence intensity with hnRNP-A1; 231 ± 8.61 fluorescence intensity with eIF3-delta. Further, the binding signal in the assay with hnRNP-R came to 362 ± 6.89 fluorescence intensity; with LKAP, 41.4 ± 3.31 fluorescence intensity; in the assay with DAZ1, 814 ± 10.2 fluorescence intensity; with G3BP-1, 1220 ± 45.7 fluorescence intensity; with DAZL, 362 ± 63.4 fluorescence intensity; with NOL8, 33.7 ± 0.233 fluorescence intensity. Moreover, the binding signal came out at 3219 ± 6.02 fluorescence intensity in the assay with hnRNP-A0; 2786.2 ± 1.57 fluorescence intensity with NeuN; 466 ± 9.64 fluorescence intensity in the assay with hnRNP-2H9; 130 ± 29.4 fluorescence intensity in the assay with CPEB4; 1050 ± 99.1 fluorescence intensity with CELF5(3); 377 ± 32.4 fluorescence intensity with CPEB1. Besides, the binding signal stood at 578 ± 21.2 fluorescence intensity with MYEF2(3) and 1930 ± 88 fluorescence intensity with CstF-64T.

Values taken from publication PMC11574364.
